The source made the active and inactive calls. Cut-off read from the data, not from the text of the source, unless noted: active = inhibition above about 80%; inactive = the rest.
Experiments:
[1] = hESC survival regulators, cell-based (AID 493140; call rule not given here;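 note: cells exposed to compounds for four days before counting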); settings: human embryonic stem cell survival screen; stronger effect = higher value
[2] = circadian clock period modulators, cell-based, LOPAC library, luminescence reporter (AID 2774; call rule not given here;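 note: values are relative to mean of DMSO wells on each plate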); settings: circadian reporter cells, at 7 µM, actives lie on both sides
[3] = test system: Hepatitis C virus NS3 helicase; test: HCV NS3 helicase inhibitors, primary screen, biochemical, fluorescence polarization, LOPAC1280 library (AID 687035; in the data active = inhibition above about 37%); settings: Purified HCV NS3 helicase, Cy5-dT15 ssDNA binding fluorescence polarization; stronger effect = higher value; concentration not given here
[4] = Cy5 fluorescence quenching or enhancement artefacts, artefact control for HCV NS3 helicase inhibitor project, biochemical, LOPAC1280 (AID 687037; call rule not given here); settings: Cy5-DNA-NS3h complex fluorescence interference counterscreen
[5] = LFS_MB_1R medulloblastoma cell growth inhibition, synergistic combos for chromothripsis tumors, cisplatin or BGB combos (AID 1671452); settings: LFS_MB_1R medulloblastoma cells, stronger effect = higher value;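 note: cells exposed for 96 hours before readout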
[6] = CRL2098 osteosarcoma cell growth inhibition, synergistic combos for chromothripsis tumors, BGB or cisplatin IC20 combos (AID 1671454); settings: CRL2098 osteosarcoma cells, drug combinations, stronger effect = higher value;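 note: cells exposed for 96 h before readout; 0% = vehicle DMSO and 100% = killing by high DMSO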
[7] = HD-MB03 medulloblastoma cell growth inhibition, synergistic combos for chromothripsis tumors, BGB or cisplatin IC20 combos (AID 1671455; in the data active = inhibition above about 83%;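 note: 0% = vehicle DMSO and 100% = high DMSO as cytotoxic control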); settings: HD-MB03 medulloblastoma cells, stronger effect = higher value
[8] = UWB1.289 ovarian carcinoma cell growth inhibition, synergistic combos for chromothripsis tumors, BGB or cisplatin combos (AID 1671456); settings: UWB1.289 ovarian carcinoma cells, stronger effect = higher value;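 note: cells exposed to compound for four days; 0% = vehicle DMSO and 100% = killing by high DMSO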
[9] = LFS_MB_2R medulloblastoma cell growth inhibition, synergistic combos for chromothripsis tumors, cisplatin combos (AID 1671457); settings: LFS_MB_2R medulloblastoma cells, stronger effect = higher value;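 note: cells exposed to compound for four days before readout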
[10] = MDA-MB-436 breast carcinoma cell growth inhibition, synergistic combos for chromothripsis tumors, BGB or cisplatin combos (AID 1671458; call rule not given here;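 note: cells exposed for 96 hours; 0% = vehicle DMSO and 100% = killing by high DMSO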); settings: MDA-MB-436 breast carcinoma growth inhibition, drug combinations, stronger effect = higher value
[11] = UWB1.289_BRCA1 ovarian cancer growth, cell-based, BGB or cisplatin combinations (AID 1671459); settings: UWB1.289 BRCA1 ovarian carcinoma, drug combinations, stronger effect = higher value
[12] = human astrocyte viability loss, single and combined drugs, cytotoxicity control for chromothriptic childhood tumor combination screen, cell-based, BGB or cisplatin IC20 combos (AID 1671460); settings: Human astrocytes, drug combinations, stronger effect = higher value;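 note: cells exposed to compounds for 96 hours before viability readout; 0% = vehicle and 100% = killing control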
[13] = growth inhibition of BT084 medulloblastoma cells, cell-based, ICGC_MB145, cisplatin and BGB IC40 combos (AID 1671461); settings: drug combinations, stronger effect = higher value;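 note: cells exposed to drugs for 96 hours; 0% = vehicle DMSO and 100% = high DMSO full killing control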
[14] = growth inhibition of RCMB18 medulloblastoma cells, cell-based, cisplatin and BGB IC40 combos (AID 1671462); settings: stronger effect = higher value;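 note: cells exposed to compound for four days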
[15] = growth inhibition of CRL1545 osteosarcoma cells, cell-based, cisplatin and BGB IC20 combos (AID 1671464); settings: stronger effect = higher value;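 note: cells exposed to compound for 96 hours before readout; 0% = vehicle DMSO and 100% = high DMSO killing control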
[16] = measured here: combination with BGB IC40, at 0.05 µM
[17] = measured here: combination with cisplatin, at 0.5 µM
[18] = measured here: combination with cisplatin, at 5 µM
[19] = measured here: combination with BGB at IC20, at 0.5 µM
[20] = measured here: combination with cisplatin at IC20, at 0.5 µM
[21] = measured here: combo with BGB at IC20, at 0.5 µM
[22] = measured here: combo with cisplatin at IC20, at 0.5 µM
[23] = measured here: inhibition with BGB combination, at 0.05 µM
[24] = measured here: inhibition with cisplatin combination, at 0.05 µM
[25] = measured here: BGB combination, at 0.5 µM
[26] = measured here: BGB combination, at 5 µM
[27] = measured here: cisplatin combination, at 0.5 µM
[28] = measured here: cisplatin combination, at 5 µM
[29] = BGB combination, concentration series, at 5 µM
[30] = cisplatin combination, concentration series, at 5 µM
[31] = measured here: combo with BGB IC20, at 0.5 µM
[32] = measured here: combo with cisplatin IC20, at 0.5 µM
[33] = cisplatin combination, at 0.5 µM
[34] = measured here: BGB IC40 combination 0.05 uM, at 0.05 µM
[35] = measured here: BGB IC40 combination, at 0.05 µM
[36] = measured here: with BGB IC20 combination, at 0.5 µM
[37] = measured here: with cisplatin IC20 combination, at 0.5 µM

With `COC(=O)/C=C/c1cc(O)ccc1O` the survival [1] was 85.3 (inactive).
With `COC(=O)c1c(-c2cc(OC)c(OC)c(OC)c2)c2ccnc(OCc3ncccn3)c2c(=O)n1Cc1ccnc(C)c1` the period change [2] was 0.03 h (inactive).
In the case of `CC(C)C1C2CCC(C2)C1N` (configuration not stated), the period change [2] is reported as -0.025 h (inactive).
In the case of `COc1[nH]c2ccc(F)cc2c1C(=O)OCC1CCN(CCNS(C)(=O)=O)CC1`, the period change [2] is reported as -0.015 h (inactive).
For `N#C/C(=C\c1ccc(O)c(O)c1)C(=O)Nc1ccccc1`, the period change [2] was 0.11 h (inactive), the inhibition [3] was -2% (inactive) and the fluorescence ratio (interference) [4] was 0.9 (inactive).
For `NS(=O)(=O)c1cccc2c1c([N+](=O)[O-])cc1nc(O)c(O)nc12`, the period change [2] was 0.35 h (inactive), the inhibition [3] was -6% (inactive) and the fluorescence ratio (interference) [4] was 1 (inactive).
With `N#C/C(=C\c1ccc(O)c(O)c1)C(N)=O` the survival [1] was 73 (inactive).
With `C#CCN1C(C)=C(C(=O)OC)C(c2cccc([N+](=O)[O-])c2)C(C(=O)OCC)=C1C` (configuration not stated) the period change [2] was -0.025 h (inactive), the inhibition [3] was 1% (inactive) and the fluorescence ratio (interference) [4] was 0.9 (inactive).
In the case of `O=c1[nH]cnc2ccccc12`, the inhibition ([5]; at 0.5 µM) is reported as -18.8% (inactive), the inhibition [5, 16] is reported as -25.1% and the inhibition [5, 17] is reported as -17.4%. The inhibition [5, 18] was -38.3%, the inhibition ([6]; at 0.5 µM) was -61.6% (inactive) and the inhibition [6, 19] was -35.5%. The inhibition [6, 20] was -103%, the inhibition ([7]; at 0.5 µM) was 4.79% (inactive) and the inhibition [7, 21] was 10.7%. The inhibition [7, 22] was 11.6%, the inhibition ([8]; at 0.5 µM) was 2.5% (inactive) and the inhibition [8, 23] was -5.21%. For the same compound, the inhibition [8, 24] was -17.2%, the inhibition ([9]; at 0.5 µM) was -8.8% (inactive) and the inhibition [9, 17] was -21.4%. The inhibition [9, 18] was -15.8%, the inhibition ([10]; at 0.5 µM) was -5.02% (inactive) and the inhibition [10, 25] was -15%. For the same compound, the inhibition [10, 26] was -20.2%, the inhibition [10, 27] was -1.15% and the inhibition [10, 28] was -18.2%. For the same compound, the inhibition [11, 29] was 11.1%, the inhibition ([11]; at 0.5 µM) was 0.09% (inactive) and the inhibition [11, 30] was -4.56%. For the same compound, the inhibition ([12]; at 0.5 µM) was 12.5% (inactive), the inhibition [12, 31] was -1.33% and the inhibition [12, 32] was 21.8%. The inhibition ([13]; at 0.5 µM) was -14% (inactive), the inhibition [13, 33] was -49.4% and the inhibition ([13]; cisplatin combination, at 5 µM) was -11.8%. The inhibition [13, 34] was -51.7%, the inhibition ([13]; single agent, at 5 µM) was 12.2% and the inhibition ([14]; at 0.5 µM) was -16.1% (inactive). It also gave an inhibition ([14]; cisplatin combo, at 5 µM) of -26.7%, an inhibition [14, 35] of -1.26% and an inhibition [14, 17] of -25.5%. For the same compound, the inhibition ([14]; single agent, at 5 µM) was -13.2%, the inhibition ([15]; at 0.5 µM) was 0.67% (inactive) and the inhibition [15, 36] was -3.84%. It also gave an inhibition [15, 37] of 1.34%, an inhibition ([15]; single agent, at 0.05 µM) of -24.3% and an inhibition ([15]; single agent, at 5 µM) of -5.49%.
In the case of `N#C/C(=C\c1ccc(O)c(O)c1)C(=O)NCCCc1ccccc1`, the period change [2] is reported as 0.005 h (inactive), the inhibition [3] is reported as -2% (inactive) and the fluorescence ratio (interference) [4] is reported as 1 (inactive).
With `COc1cc(C=O)c([N+](=O)[O-])cc1OC` the inhibition ([5]; at 0.5 µM) was -20.1% (inactive), the inhibition [5, 16] was -4.39% and the inhibition [5, 17] was -40%. The inhibition [5, 18] was -37.8%, the inhibition ([6]; at 0.5 µM) was -33.8% (inactive) and the inhibition [6, 19] was -36.3%. For the same compound, the inhibition [6, 20] was -11%, the inhibition ([7]; at 0.5 µM) was -11.8% (inactive) and the inhibition [7, 21] was -17.8%. For the same compound, the inhibition [7, 22] was -8.28%, the inhibition ([8]; at 0.5 µM) was -8.53% (inactive) and the inhibition [8, 23] was 3.53%. The inhibition [8, 24] was -7.7%, the inhibition ([9]; at 0.5 µM) was -7.6% (inactive) and the inhibition [9, 17] was -4.15%. The inhibition [9, 18] was 0.394%, the inhibition ([10]; at 0.5 µM) was -6.2% (inactive) and the inhibition [10, 25] was -13%. For the same compound, the inhibition [10, 26] was -6.36%, the inhibition [10, 27] was 1.75% and the inhibition [10, 28] was 6.49%. For the same compound, the inhibition [11, 29] was 0.582%, the inhibition ([11]; at 0.5 µM) was -4.66% (inactive) and the inhibition [11, 30] was -5.09%. The inhibition ([12]; at 0.5 µM) was -7.65% (inactive), the inhibition [12, 31] was -3.78% and the inhibition [12, 32] was -9.79%. The inhibition ([13]; at 0.5 µM) was 1.74% (inactive), the inhibition [13, 33] was 3.64% and the inhibition ([13]; cisplatin combination, at 5 µM) was -6.4%. For the same compound, the inhibition [13, 34] was 80.8%, the inhibition ([13]; single agent, at 5 µM) was 1.94% and the inhibition ([14]; at 0.5 µM) was -0.87% (inactive). For the same compound, the inhibition ([14]; cisplatin combo, at 5 µM) was -1.64%, the inhibition [14, 35] was 1.84% and the inhibition [14, 17] was 9.53%. For the same compound, the inhibition ([14]; single agent, at 5 µM) was -21.6%, the inhibition ([15]; at 0.5 µM) was -4.03% (inactive) and the inhibition [15, 36] was -16.1%. For the same compound, the inhibition [15, 37] was 2%, the inhibition ([15]; single agent, at 0.05 µM) was -14.2% and the inhibition ([15]; single agent, at 5 µM) was -34.2%.
In the case of `COc1cc2c(cc1C(F)(F)F)N(C(=O)Nc1cc(F)cc(-c3cccnc3)c1)CC2`, the period change [2] is reported as 0.195 h (inactive).

Source: PubChem BioAssay
